Experimental data reported in PubChem BioAssay (Tox21).
Where “and” joins values, the source holds several entries; their conditions need not be identical. Equal entries are not always repeated. Records with an inconclusive call do not appear. Where a call stands in place of a potency, no number is given. Where a structure was tested more than once in an assay, its records may differ in their call. Calls of active or inactive are those of the source. Unless noted, calls follow the shape of the dose curve; as a rule, active = well fitted curve in the direction sought with a large enough effect in the repeat runs; inconclusive = weak or mixed curves; inactive = no such curve, though single readings can be large; an effect the other way counts as inactive or inconclusive.

Assays:
[1] = qHTS assay to test for compound auto fluorescence at 535 nm (green) in HepG2 cells (AID 720675)
[2] = qHTS assay to test for compound auto fluorescence at 535 nm (green) in HepG2 cell free culture (AID 720686)
[3] = qHTS assay for identifying genotoxic compounds that show differential cytotoxicity against isogenic chicken DT40 cell lines with known DNA damage response pathways - wild type cell line (AID 743012); also: potency is read from the fitted curve at half-maximal effect; nearly all actives have a fitted effect of over 60% in size
Procedure, shortened: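 First, wild type DT40 cells were plated at 300 per well and equilibrated about 0.5 h at 37 C/5% CO2. Next, compounds in DMSO were added and exposure lasted 40 h. Finally, CellTiter-Glo was added for 30 min at room temperature and luminescence recorded.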

[4] = qHTS assay to identify small molecule antagonists of the estrogen receptor alpha (ER-alpha) signaling pathway using the BG1 cell line - cell viability counter screen (AID 743081);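 also: compound given together with 17beta-estradiol as the ER stimulus; series mostly up to about 70 µM; nearly all actives have a fitted effect of over 45% in size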
[5] = qHTS assay to identify aromatase inhibitors - cell viability counter screen (AID 743084);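 also: cells stimulated with testosterone during compound exposure; nearly all actives have a fitted effect of over 55% in size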; also: potency is read from the fitted curve at half-maximal effect
[6] = qHTS assay to identify small molecule agonists of the peroxisome proliferator-activated receptor delta (PPARd) signaling pathway - cell viability counter screen (AID 743211); also: nearly all actives have a fitted effect of over 55% in size; also: potency is read from the fitted curve at half-maximal effect
Procedure, shortened: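 In the same wells used for beta-lactamase reporter measurement, cytotoxicity is scored by CellTiter-Glo. HEK293H PPARd-bla cells receive compound for 17 h at 37C following a 5 h settling period.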

[7] = biological target: Peroxisome proliferator-activated receptor delta (Homo sapiens) (UniProt Q03181); experiment: qHTS assay to identify small molecule antagonists of the peroxisome proliferator-activated receptor delta (PPARd) signaling pathway (AID 743215; active = well fitted inhibition curve with a large enough effect in the signal ratio in the repeat runs, not every such curve was filed as active; the % refers to the signal ratio;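 also: cells stimulated with agonist L165041 at 300 nM final during compound exposure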; also: potency is read from the fitted curve at half-maximal effect)
Procedure, shortened: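 HEK293H UAS-bla, PPARd; agonist L165041 300 nM final with cpd in DMSO; 37 C 17 h; FRET substrate, RT 2 h; fluorescence intensity.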

[8] = qHTS assay to identify small molecule antagonists of the farnesoid-X-receptor (FXR) signaling pathway - cell viability counter screen (AID 743221; active = well fitted cell-killing curve with a large enough effect in the repeat runs, not every such curve was filed as active; also: nearly all actives have a fitted effect of over 50% in size; also: potency is read from the fitted curve at half-maximal effect)
Procedure, shortened: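 Here viability was scored by luminescence after CellTiter-Glo addition to wells already read for beta-lactamase. Prior treatment: compound plus CDCA (50 uM final), 16 h, 37 C, HEK 293T FXR-bla cells.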

[9] = biological target: Progesterone receptor (Homo sapiens) (UniProt P06401); experiment: qHTS assay to identify small molecule antagonists of the progesterone receptor (PR) signaling pathway (AID 1346795; active = well fitted inhibition curve with a large enough effect in the signal ratio in the repeat runs, not every such curve was filed as active; the % refers to the signal ratio; also: potency is read from the fitted curve at half-maximal effect)
Procedure, shortened: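 Stimulus R5020 at 1 nM final; cells HEK293T PR-UAS-bla; medium with 2% charcoal-stripped FBS; compound exposure 16 hr at 37C, 5% CO2; detection by FRET beta-lactamase substrate, 2 hr, room temperature.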

[10] = qHTS assay to identify small molecule agonists of the progesterone receptor (PR) signaling pathway - cell viability counter screen (AID 1346799; calls by dose curve; also: nearly all actives have a fitted effect of over 45% in size; also: potency is read from the fitted curve at half-maximal effect)
Procedure, shortened: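 Multiplexed viability read: CellTiter-Glo luminescence, 30 min RT, following LiveBLAzer FRET measurement on PR-UAS-bla HEK293T cells exposed to compounds 16 hr.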

[11] = biological target: Estrogen receptor beta (Homo sapiens) (UniProt Q92731); experiment: qHTS assay to identify small molecule antagonists of the estrogen receptor beta (ER-beta) signaling pathway (AID 1259378; active = well fitted inhibition curve with a large enough effect in the signal ratio in the repeat runs, not every such curve was filed as active; the % refers to the signal ratio; also: potency is read from the fitted curve at half-maximal effect)
Procedure, shortened: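 ER-beta-UAS-bla HEK293T (GripTite) cells in 2% charcoal-stripped FBS medium were preincubated 6 hr at 37C, dosed with compound, then stimulated with 1 nM E2 (final) for 16 hr; beta-lactamase reporter read by B/G FRET fluorescence after 2 hr substrate loading.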

[12] = biological target: Thyrotropin-releasing hormone receptor (Homo sapiens) (UniProt P34981); experiment: qHTS assay to identify small molecule antagonists of the thyrotropin-releasing hormone receptor (TRHR) signaling pathway (AID 1346877; active = well fitted inhibition curve with a large enough effect in the repeat runs, not every such curve was filed as active; also: series mostly up to about 51 µM)
Procedure, shortened: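 Following an 18 h incubation at 37 °C and a 2 h calcium dye load, TRHR-HEK293 cells were exposed to compound (5 min, room temperature) and challenged with TRH, 1 nM final.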

[13] = qHTS assay for small molecule activators of the heat shock response signaling pathway (AID 743210; active = well fitted activation curve with a large enough effect in the signal ratio in the repeat runs, with a control signal flat, not every such curve was filed as active; the % refers to the signal ratio; also: potency is read from the fitted curve at half-maximal effect;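 as to activation: HeLa cells with beta-lactamase reporter driven by heat shock elements; series mostly up to about 63 µM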)
Procedure, shortened: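 Reporter gene assay: HeLa cells stably bearing an HSE-bla construct, compound treatment 5 h at 37 C, LiveBLAzer substrate 2.5 h at RT, fluorescence intensity.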

[14] = qHTS assay for small molecule disruptors of the mitochondrial membrane potential (AID 720635); also: potency is read from the fitted curve at half-maximal effect
Procedure, shortened: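 HepG2 cells (2,000/well) attached overnight at 37C, then took compound for 1 hr at 37C, 5% CO2. Mito-MPS dye was added for 30 min; fluorescence was read at 490/535 nm (monomers) and 540/590 nm (aggregates).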

[15] = qHTS assay to test for compound auto fluorescence at 460 nm (blue) in HEK293 cell free culture (AID 720681)
Procedure, shortened: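 Test compounds were pinned into cell-free culture medium (DMEM with 10% FBS) and fluorescence was read directly at Ex/Em 405/460 nm. Signals were expressed as fluorescence equivalents of triamterene, with DMSO vehicle as control.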

[16] = qHTS assay for identifying genotoxic compounds that show differential cytotoxicity against isogenic chicken DT40 cell lines with known DNA damage response pathways - Rad54/Ku70 mutant cell line (AID 743015); also: potency is read from the fitted curve at half-maximal effect; nearly all actives have a fitted effect of over 60% in size
[17] = qHTS assay to identify small molecule antagonists of the androgen receptor (AR) signaling pathway - cell viability counter screen (AID 743033; also: nearly all actives have a fitted effect of over 45% in size; also: potency is read from the fitted curve at half-maximal effect)
[18] = qHTS assay to identify small molecule antagonists of the thyroid receptor (TR) signaling pathway - cell viability counter screen (AID 743064); also: potency is read from the fitted curve at half-maximal effect; nearly all actives have a fitted effect of over 50% in size
Procedure, shortened: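 CellTiter-Fluor readout, 30 min at 37 °C/5% CO2, following 23.5 h incubation of GH3.TRE-Luc cells with test compound and 1 nM T3 (final).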

[19] = biological target: Androgen receptor (Homo sapiens) (UniProt P10275); experiment: qHTS assay to identify small molecule agonists of the androgen receptor (AR) signaling pathway in the presence of an antagonist (AID 1259381; calls by dose curve; also: nearly all actives have a fitted effect of over 15% in size; also: potency is read from the fitted curve at half-maximal effect)
Procedure, shortened: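 Test compounds at 15 concentrations were incubated for 16hr with MDA-kb2 reporter cells in presence of 3.0uM nilutamide (final). Signal: ONE-Glo luciferase luminescence.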

[20] = qHTS assay to identify small molecule that activate the aryl hydrocarbon receptor (AhR) signaling pathway - cell viability counter screen (AID 743086); also: nearly all actives have a fitted effect of over 45% in size; also: potency is read from the fitted curve at half-maximal effect
Procedure, shortened: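 HepG2-AhR-luc (HG2L7.5c1) cells, 4000/well, were preincubated 5 h at 37C, exposed to compound in qHTS format for 24 hr at 37C, then given CellTiter-Fluor for 30 min; viability was read as fluorescence in the reporter wells.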

Chain of Androgen receptor (Homo sapiens) (P10275 whole entry, looked up): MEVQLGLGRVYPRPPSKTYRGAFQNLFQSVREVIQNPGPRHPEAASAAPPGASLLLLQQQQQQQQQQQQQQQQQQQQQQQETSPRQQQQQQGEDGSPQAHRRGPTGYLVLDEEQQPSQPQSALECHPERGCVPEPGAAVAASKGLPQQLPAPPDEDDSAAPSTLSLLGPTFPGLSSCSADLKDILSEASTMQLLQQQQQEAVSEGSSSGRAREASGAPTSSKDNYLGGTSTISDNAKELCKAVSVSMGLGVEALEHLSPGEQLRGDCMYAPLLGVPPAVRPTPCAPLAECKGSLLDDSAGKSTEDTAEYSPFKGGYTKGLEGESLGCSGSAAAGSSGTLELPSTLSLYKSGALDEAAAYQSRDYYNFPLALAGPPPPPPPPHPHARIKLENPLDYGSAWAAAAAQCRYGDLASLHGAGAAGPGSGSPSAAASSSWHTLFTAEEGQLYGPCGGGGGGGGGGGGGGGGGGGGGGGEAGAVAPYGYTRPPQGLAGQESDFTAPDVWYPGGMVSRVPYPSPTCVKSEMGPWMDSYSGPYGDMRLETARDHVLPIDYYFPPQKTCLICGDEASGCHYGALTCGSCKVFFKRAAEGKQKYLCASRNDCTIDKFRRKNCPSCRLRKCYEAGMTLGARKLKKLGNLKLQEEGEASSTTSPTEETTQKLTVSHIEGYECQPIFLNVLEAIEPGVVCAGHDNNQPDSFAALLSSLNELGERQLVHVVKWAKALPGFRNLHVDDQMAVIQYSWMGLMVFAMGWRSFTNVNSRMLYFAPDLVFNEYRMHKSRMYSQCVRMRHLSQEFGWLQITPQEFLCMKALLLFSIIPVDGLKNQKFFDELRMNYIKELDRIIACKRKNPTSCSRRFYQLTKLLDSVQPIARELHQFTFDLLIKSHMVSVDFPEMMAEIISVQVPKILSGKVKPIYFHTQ
Chain of Estrogen receptor beta (Homo sapiens) (Q92731 whole entry, looked up): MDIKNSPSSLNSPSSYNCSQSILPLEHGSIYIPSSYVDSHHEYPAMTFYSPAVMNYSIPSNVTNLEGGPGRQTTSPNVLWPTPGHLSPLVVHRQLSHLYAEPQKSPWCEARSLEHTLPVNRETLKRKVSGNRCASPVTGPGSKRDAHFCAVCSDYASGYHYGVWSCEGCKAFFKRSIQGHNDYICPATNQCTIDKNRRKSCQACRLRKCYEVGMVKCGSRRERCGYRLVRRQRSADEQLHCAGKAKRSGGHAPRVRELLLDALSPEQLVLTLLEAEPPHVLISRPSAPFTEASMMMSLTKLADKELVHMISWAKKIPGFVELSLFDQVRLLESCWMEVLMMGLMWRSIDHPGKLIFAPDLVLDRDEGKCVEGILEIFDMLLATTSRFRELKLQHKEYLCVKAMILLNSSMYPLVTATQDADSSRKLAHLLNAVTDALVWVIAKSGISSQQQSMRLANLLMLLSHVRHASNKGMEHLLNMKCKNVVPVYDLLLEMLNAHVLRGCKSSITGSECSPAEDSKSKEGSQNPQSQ
Chain of Progesterone receptor (Homo sapiens) (P06401 whole entry, looked up): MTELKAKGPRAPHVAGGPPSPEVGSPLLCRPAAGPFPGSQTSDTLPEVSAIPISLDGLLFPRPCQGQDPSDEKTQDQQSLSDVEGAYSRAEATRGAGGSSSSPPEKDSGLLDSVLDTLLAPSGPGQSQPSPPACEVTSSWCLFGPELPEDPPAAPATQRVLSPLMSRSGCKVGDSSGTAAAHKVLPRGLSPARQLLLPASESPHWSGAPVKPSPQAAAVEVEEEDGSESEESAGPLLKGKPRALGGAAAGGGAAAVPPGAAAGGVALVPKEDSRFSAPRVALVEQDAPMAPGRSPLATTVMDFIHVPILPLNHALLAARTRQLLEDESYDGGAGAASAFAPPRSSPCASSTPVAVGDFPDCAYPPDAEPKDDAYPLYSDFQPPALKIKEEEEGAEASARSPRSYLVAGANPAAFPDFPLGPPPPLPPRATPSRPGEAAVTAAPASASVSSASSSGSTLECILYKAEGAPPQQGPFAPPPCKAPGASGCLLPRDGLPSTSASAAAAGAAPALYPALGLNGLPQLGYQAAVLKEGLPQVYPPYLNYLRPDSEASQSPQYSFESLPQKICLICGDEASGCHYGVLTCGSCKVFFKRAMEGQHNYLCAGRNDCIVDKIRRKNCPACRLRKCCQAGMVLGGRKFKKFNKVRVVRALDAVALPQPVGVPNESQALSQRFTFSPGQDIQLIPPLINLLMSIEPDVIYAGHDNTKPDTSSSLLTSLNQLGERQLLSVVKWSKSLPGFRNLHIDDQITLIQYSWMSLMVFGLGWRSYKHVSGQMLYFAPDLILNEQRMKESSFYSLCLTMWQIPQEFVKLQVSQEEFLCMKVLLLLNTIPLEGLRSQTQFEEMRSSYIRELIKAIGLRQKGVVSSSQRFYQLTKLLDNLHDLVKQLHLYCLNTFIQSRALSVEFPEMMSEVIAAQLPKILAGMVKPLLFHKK
Chain of Peroxisome proliferator-activated receptor delta (Homo sapiens) (Q03181 whole entry, looked up): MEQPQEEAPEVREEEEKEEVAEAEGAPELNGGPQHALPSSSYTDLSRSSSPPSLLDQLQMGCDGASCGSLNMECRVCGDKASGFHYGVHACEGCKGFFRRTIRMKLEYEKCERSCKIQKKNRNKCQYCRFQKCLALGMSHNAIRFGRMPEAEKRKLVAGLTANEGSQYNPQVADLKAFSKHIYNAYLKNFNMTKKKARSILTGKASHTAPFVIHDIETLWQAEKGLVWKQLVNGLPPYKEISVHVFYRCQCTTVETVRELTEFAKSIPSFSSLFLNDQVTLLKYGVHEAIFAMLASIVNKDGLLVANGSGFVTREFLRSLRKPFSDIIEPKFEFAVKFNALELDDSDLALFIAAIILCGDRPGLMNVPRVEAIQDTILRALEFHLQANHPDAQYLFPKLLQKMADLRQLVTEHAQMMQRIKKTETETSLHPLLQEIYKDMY
Chain of Thyrotropin-releasing hormone receptor (Homo sapiens) (P34981 whole entry, looked up): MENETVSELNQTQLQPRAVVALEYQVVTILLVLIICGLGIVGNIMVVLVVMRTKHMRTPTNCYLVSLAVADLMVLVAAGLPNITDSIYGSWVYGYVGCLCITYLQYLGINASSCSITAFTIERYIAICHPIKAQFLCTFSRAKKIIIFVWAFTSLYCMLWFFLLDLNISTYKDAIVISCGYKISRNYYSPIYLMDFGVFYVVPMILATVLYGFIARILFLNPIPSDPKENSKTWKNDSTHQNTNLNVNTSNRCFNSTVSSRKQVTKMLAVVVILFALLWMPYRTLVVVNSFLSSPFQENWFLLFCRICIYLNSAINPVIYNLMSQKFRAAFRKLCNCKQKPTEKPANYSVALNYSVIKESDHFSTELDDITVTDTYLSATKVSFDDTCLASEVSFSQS

SMILES: c1ccc2c(c1)Sc1ccccc1N2CC1CN2CCC1CC2 (configuration not stated)
- Potency [1]: inactive
- Potency [2]: inactive
- Potency [3]: 5.96 µM (active)
- Potency [4]: inactive
- Potency [5]: inactive
- Potency [6]: 10.6 µM (active)
- Potency [7]: 11.9 µM (active)
- Potency [8]: 18.8 µM (active)
- Potency [9]: 26.6 µM (active)
- Potency [10]: 13.3 µM (active)

SMILES: N#Cc1cc([N+](=O)[O-])ccc1N
- Potency [11]: inactive
- Potency [10]: inactive
- outcome [12]: inactive

SMILES: ClC1=C(Cl)C(Cl)(Cl)C(Cl)=C1Cl
- Potency [13]: 52.9 µM (active)

SMILES: CC(c1ccccc1)(c1ccc(O)cc1)c1ccc(O)cc1
- outcome [12]: inactive

SMILES: CC1COC(Cn2cncn2)(c2ccc(Oc3ccc(Cl)cc3)cc2Cl)O1 (configuration not stated)
- Potency [14]: 61.1 µM (active)
- Potency [1]: inactive
- Potency [15]: inactive
- Potency [2]: inactive
- Potency [3]: 1.37 µM (active)
- Potency [16]: 2.43 µM (active)
- Potency [17]: 21.9 µM (active)
- Potency [18]: 48.6 µM (active)
- Potency [13]: inactive
- Potency [6]: 49 µM (active)
- Potency [7]: 49 µM (active)
- Potency [11]: 27.3 µM (active)
- Potency [9]: 24.3 µM (active)

SMILES: Oc1c(I)cc(I)cc1I
- Potency [19]: inactive
- Potency [9]: 30.6 µM (active)
- Potency [10]: inactive

SMILES: OC(Cc1ccccc1Cl)(Cn1[nH]cnc1=S)C1(Cl)CC1 (configuration not stated)
- Potency [19]: inactive
- Potency [9]: 24.3 µM (active)
- outcome [12]: inactive

SMILES: CCOC(=O)C(O)(c1ccc(Cl)cc1)c1ccc(Cl)cc1
- Potency [14]: 4.37 µM (active) and 24.3 µM (active)
- Potency [15]: inactive
- Potency [2]: inactive
- Potency [3]: 6.18 µM (active) and 19.3 µM (active)
- Potency [16]: 3.9 µM (active) and 17.2 µM (active)
- Potency [17]: 7.84 µM (active)
- Potency [18]: 6.18 µM (active)
- Potency [4]: inactive
- Potency [5]: 6.18 µM (active)
- Potency [20]: 61.8 µM (active) and inactive
- Potency [13]: inactive
- Potency [6]: 13.9 µM (active) and 43.6 µM (active)
- Potency [8]: 44.1 µM (active) and inactive
- Potency [11]: 30.9 µM (active) and 54.5 µM (active)
- Potency [19]: inactive
- Potency [9]: 13.8 µM (active) and 13.7 µM (active)
- outcome [12]: inactive

SMILES: O=S(=O)(C(Cl)(Cl)Cl)C(Cl)(Cl)Cl
- Potency [19]: inactive
- Potency [9]: inactive
- Potency [10]: inactive

SMILES: O=C(Nc1ccccc1-c1ccc(Cl)cc1)c1cccnc1Cl
- Potency [1]: inactive
- Potency [15]: inactive
- Potency [2]: inactive
- Potency [3]: 57.8 µM (active)
- Potency [16]: 66.7 µM (active)
- Potency [4]: inactive
- Potency [5]: inactive
- Potency [20]: inactive
- outcome [12]: inactive

SMILES: CCCCC(CC)COC(=O)CCCCC(=O)OCC(CC)CCCC (configuration not stated)
- Potency [7]: inactive

SMILES: CNC(=O)Oc1cc(C)c(SC)c(C)c1
- Potency [19]: 12.2 µM (active)
- Potency [9]: 27.3 µM (active)
- Potency [10]: inactive
- outcome [12]: inactive

SMILES: COc1cc(OC)c(OC)cc1C=O
- Potency [1]: inactive
- Potency [15]: inactive
- Potency [2]: inactive
- Potency [4]: inactive
- Potency [5]: 59.3 µM (active)
- Potency [8]: inactive
- Potency [11]: inactive
- Potency [19]: inactive
- outcome [12]: inactive

SMILES: Cc1ccc2nc3sc(=O)sc3nc2c1
- activity change, negative = cytotoxicity [10]: -2.84% [at 19 µM] (inactive)
- activity, negative = inhibition [12]: 3.17% [at 10.5 µM] (inactive)

SMILES: Nc1ccc(Cl)cc1[N+](=O)[O-]
- Potency [13]: inactive

SMILES: Nc1ccc([N+](=O)[O-])cc1
- Potency [14]: 1.37 µM (active)
- Potency [1]: inactive
- Potency [15]: inactive
- Potency [2]: inactive
- Potency [3]: 13.7 µM (active)
- Potency [16]: 14.1 µM (active)
- Potency [17]: 54.9 µM (active)
- Potency [20]: 40.9 µM (active)
- Potency [19]: 61.1 µM (active)
- Potency [10]: 7.7 µM (active)

SMILES: O=[N+]([O-])c1c(Cl)c(Cl)cc(Cl)c1Cl
- Potency [1]: inactive
- Potency [15]: inactive
- Potency [2]: inactive
- Potency [17]: inactive
- Potency [5]: inactive
- Potency [13]: inactive
- Potency [6]: inactive
- Potency [8]: inactive
- Potency [9]: inactive

SMILES: CCN(CC)C(=O)Cl
- Potency [11]: inactive
- Potency [19]: inactive
- Potency [9]: inactive
- Potency [10]: inactive
- outcome [12]: inactive

SMILES: ClC(Cl)=C(c1ccc(Cl)cc1)c1ccccc1Cl
- Potency [11]: 6.86 µM (active)
- Potency [19]: inactive
- Potency [10]: inactive
- outcome [12]: inactive

SMILES: Cc1ccc(N(SC(F)(Cl)Cl)S(=O)(=O)N(C)C)cc1
- Potency [14]: 17.2 µM (active)
- Potency [1]: inactive
- Potency [15]: inactive
- Potency [3]: 0.122 µM (active)
- Potency [17]: 3.47 µM (active)
- Potency [18]: 2.73 µM (active)
- Potency [5]: 34.4 µM (active)
- Potency [20]: 48.6 µM (active)
- Potency [6]: 19.5 µM (active)
- Potency [8]: 19.5 µM (active)
- Potency [11]: 13.7 µM (active)
- Potency [19]: inactive
- Potency [10]: inactive

SMILES: Cc1cc(C)c(C(=O)P(=O)(c2ccccc2)c2ccccc2)c(C)c1
- Potency [19]: inactive
